Results filed as inconclusive are left out. Active and inactive are the calls of the source. The call rests on the fitted dose curve; in most records, active means well fitted inhibition curve with a large enough effect; inconclusive means small, poorly fitted or top-dose-only effect; inactive means flat fitted curve, though single readings scatter.
Experiments:
Test in all cases: qHTS profiling for inhibitors of Plasmodium falciparum proliferation (AID 504749); further: nearly all actives have a fitted effect of over 60% in size
Details in all cases: P. falciparum in erythrocytes, SYBR Green DNA, 72 h; series mostly up to 28.7 µM
CP266 = tested on: CP266
Procedure, shortened: (§1)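 Readout was DNA-dye fluorescence from lysed cultures, ex 485/em 535 nm. Parasitized red cells had grown 72 h with compound; data scaled between 0.29 uM artemisinin and DMSO wells and corrected using vehicle-only plates.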

CP268 = tested on: CP268
Procedure, shortened: as §1

CP269 = tested on: CP269
Procedure, shortened: as §1

CP286 = tested on: CP286
Procedure, shortened: as §1

CP291 = tested on: CP291
Procedure, shortened: as §1

CP297 = tested on: CP297
Procedure, shortened: as §1

CP305 = tested on: CP305
Procedure, shortened: as §1

CP315 = tested on: CP315
Procedure, shortened: as §1

CP325 = tested on: CP325
Procedure, shortened: as §1

CP329 = tested on: CP329
Procedure, shortened: as §1

CP335 = tested on: CP335
Procedure, shortened: as §1

DFO2036 = tested on: DFO2036
Procedure, shortened: as §1

DIV14 = tested on: DIV14
Procedure, shortened: as §1

DIV17 = tested on: DIV17
Procedure, shortened: as §1

DIV30 = tested on: DIV30
Procedure, shortened: as §1

Dd2 = tested on: Dd2
Procedure, shortened: as §1

ECU = tested on: ECU
Procedure, shortened: as §1

FAB9 = tested on: FAB9
Procedure, shortened: as §1

GB4 = tested on: GB4
Procedure, shortened: as §1

HB3 = tested on: HB3
Procedure, shortened: as §1

ICS = tested on: ICS
Procedure, shortened: as §1

JCK = tested on: JCK
Procedure, shortened: as §1

N140 = tested on: N140
Procedure, shortened: as §1

P93_24 = tested on: P93_24
Procedure, shortened: as §1

P94_40 = tested on: P94_40
Procedure, shortened: as §1

PAD = tested on: PAD
Procedure, shortened: as §1

PC15 = tested on: PC15
Procedure, shortened: as §1

PC26 = tested on: PC26
Procedure, shortened: as §1

PC49 = tested on: PC49
Procedure, shortened: as §1

SC27B = tested on: SC27B
Procedure, shortened: as §1

TAB109 = tested on: TAB109
Procedure, shortened: as §1

TAB113 = tested on: TAB113
Procedure, shortened: as §1

TAB165 = tested on: TAB165
Procedure, shortened: as §1

W2 = tested on: W2
Procedure, shortened: as §1

Measured: Potency

CCCCN1CC(O)C(O)C(O)C1CO (centres undefined)
inactive: all assays above
